From PubChem
This is a sample that favours compounds with a hit; in the whole collection about 3.3% have one here.
Giardia FBPA inh-1 = qHTS Assay for Inhibitors of Fructose-1,6-bisphosphate Aldolase from Giardia Lamblia; 290,000 compounds, 0.71% hits; purified Giardia FBPA; Potency, µM (doses to about 59.6 µM), most hits filed as inhibitors; also: nearly all actives have a fitted effect of over 55% in size
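40 nM FBPA preincubated 10 min at RT with compound (up to 57.5 uM final), then substrate plus GAPDH/TPI/NAD/arsenate coupling and diaphorase/resazurin added. Fluorescence read after 20 min at RT, 525/598 nm.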
RE007 growth inh = qHTS Assay for Inhibitors of the HIV-1 protein Vpr; S. pombe RE007 Vpr strain, BacTiter-Glo ATP luminescence, 24 h; Potency, µM (top dose mostly 92.2 µM), actives largely listed as inhibitors; 360,000 compounds, 0.21% hits; active = well fitted falling curve with a large enough effect; inconclusive = small, poorly fitted or top-dose-only effect; inactive = no such curve, though single readings can be large or run the other way; also: nearly all actives have a fitted effect of over 50% in size
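Fission yeast RE007 carrying one integrated HIV-1 vpr copy, seeded at OD 0.01 in PMG+AL medium with 23 nL pinned compound. Grown 24 h at 30 degrees; viability read by BacTiter-Glo luminescence after 5 min.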
Sm TGR inh = qHTS Assay for the Inhibitors of Schistosoma Mansoni Peroxiredoxins; Schistosoma mansoni thioredoxin glutathione reductase (TGR), Q962Y6; 360,000 compounds, 3% hits; Potency, µM (titrated, usually from 114 µM), usual class: inhibitors; purified TGR, DTNB reduction, TNB absorbance 405 nm; also: nearly all actives have a fitted effect of over 60% in size
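First, TGR (20 nM dispensed) and NADPH were mixed with compound. Second, a 15 min room-temperature incubation followed. Third, further NADPH and then DTNB were added to start the reaction. Finally, TNB absorbance was monitored kinetically.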
Tb PYK inh = qHTS of Trypanosoma Brucei Inhibitors; AID 624173, 2012; TbPYK enzyme, Kinase-Glo Plus ATP luminescence, 45 min; Potency, µM (doses to about 76.8 µM), usual class: inhibitors; 410,000 compounds, 0.12% hits; also: nearly all actives have a fitted effect of over 50% in size
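Readout: single end-point luminescence (Kinase-Glo Plus, 10 min). Reaction conditions were TbPYK/substrate plus 130 uM ADP, 45 min at RT, pH 7.2 TEA buffer. No-enzyme wells served as controls, and data were normalized before concentration-response fitting.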
LmPK inh = qHTS Assay for Inhibitors of Leishmania Mexicana Pyruvate Kinase (LmPK) | purified LmPK, Kinase-Glo ATP luminescence, 1 h | Potency, µM (series often up to 57.5 µM), usual class: inhibitors | 290,000 compounds, 0.37% hits | AID 1721, 2009
Target sequence (Q27686 whole entry, looked up): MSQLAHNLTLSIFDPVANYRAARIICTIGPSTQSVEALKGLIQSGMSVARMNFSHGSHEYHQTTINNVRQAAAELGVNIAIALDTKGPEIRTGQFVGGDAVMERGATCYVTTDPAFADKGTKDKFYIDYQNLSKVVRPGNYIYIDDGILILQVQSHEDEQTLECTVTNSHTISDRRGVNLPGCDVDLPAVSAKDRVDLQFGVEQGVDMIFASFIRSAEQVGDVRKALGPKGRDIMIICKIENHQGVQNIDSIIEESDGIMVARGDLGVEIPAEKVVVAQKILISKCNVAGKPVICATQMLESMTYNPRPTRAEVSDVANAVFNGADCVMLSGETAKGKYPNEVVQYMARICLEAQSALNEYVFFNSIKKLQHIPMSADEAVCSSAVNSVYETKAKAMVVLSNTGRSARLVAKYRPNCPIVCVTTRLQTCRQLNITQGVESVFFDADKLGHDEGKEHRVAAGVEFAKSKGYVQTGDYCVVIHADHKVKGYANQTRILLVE
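Purified LmPK (0.1 nM) converted ADP (0.1 mM) to ATP with PEP (0.5 mM) in imidazole buffer pH 7.2 with KCl and MgCl2, 1 h at room temperature. ATP was read by Kinase-Glo luminescence; data normalized to uninhibited and no-enzyme controls.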
Giardia growth = qHTS Assay for Inhibitors of Fructose-1,6-bisphosphate Aldolase from Giardia Lamblia: Giardia lamblia growth inhibition; shares compounds with Giardia FBPA inh-1; Giardia lamblia trophozoite growth inhibition; Potency, µM (top dose mostly 57.5 µM), hits mostly inhibitors; 1,500 compounds, 5% hits; AID 2785, 2010;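 also: trophozoites exposed to compound for 48 h at 37 °C; nearly all actives have a fitted effect of over 70% in size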
Mammal cell tox = qHTS Assay for Inhibitors of Fructose-1,6-bisphosphate Aldolase from Giardia Lamblia: Mammalian cellular toxicity; shares compounds with Giardia FBPA inh-1; mammalian cell viability counter-screen, qHTS; Potency, µM (doses to about 57.5 µM), usual class: inhibitors; 1,500 compounds, 4% hits; AID 2786, 2010;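 also: Chinese hamster ovary cells used as mammalian cytotoxicity surrogate; viability measured as cellular ATP by luminescence; compound exposure lasted 48 h before reading; nearly all actives have a fitted effect of over 60% in size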
Giardia FBPA inh-2 = qHTS Assay for Inhibitors of Fructose-1,6-bisphosphate Aldolase from Giardia Lamblia: Primary screen confirmation | 1,500 compounds, 5% hits | shares compounds with Giardia FBPA inh-1 | Potency, µM (highest dose often 57.5 µM), hits mostly inhibitors | AID 2787, 2010 | purified Giardia aldolase enzyme activity, qHTS; also: nearly all actives have a fitted effect of over 45% in size
Rabbit aldolase = qHTS Assay for Inhibitors of Fructose-1,6-bisphosphate Aldolase from Giardia Lamblia: Rabbit FBPA Selectivity; Potency, µM (series often up to 57.5 µM), usual class: inhibitors; 1,500 compounds, 4% hits; Rabbit muscle FBPA enzyme inhibition, selectivity counter-screen; shares compounds with Giardia FBPA inh-1; AID 2794, 2010; also: nearly all actives have a fitted effect of over 60% in size
GAPDH coupling = qHTS Assay for Inhibitors of Fructose-1,6-bisphosphate Aldolase from Giardia Lamblia: Coupling assay counterscreen confirmation; 1,500 compounds, 6% hits; Potency, µM (highest dose often 57.5 µM), hits mostly inhibitors; AID 2795, 2010; shares compounds with Giardia FBPA inh-1; GAPDH coupling enzyme counterscreen, biochemical, qHTS; also: nearly all actives have a fitted effect of over 55% in size
Numbers stand for hits; – = inactive; ? = inconclusive; · = no result given; ! = not confirmed by another sample; [ ] = dose if it differs, or a comment. Unless noted, calls follow the shape of the dose curve; as a rule, active = well fitted curve in the direction sought with a large enough effect; inconclusive = small, poorly fitted or top-dose-only effect, or another doubt; inactive = no such curve, though single readings can be large; an effect the other way counts as inactive or inconclusive.

SMILES	Giardia FBPA inh-1	RE007 growth inh	Sm TGR inh	Tb PYK inh	LmPK inh	Giardia growth	Mammal cell tox	Giardia FBPA inh-2	Rabbit aldolase	GAPDH coupling
CNc1n[nH]c(=S)s1	17.7µM	–	–	?	–	–	–	–	–	–
COc1cc(C(=O)NC(=S)N2C[C@H]3C[C@H](C2)c2cccc(=O)n2C3)cc(OC)c1OC	11.2µM	–	–	–	–	–[10.4 µM]	–	–	–	–
OC(CN1C2=NCCN2c2ccccc21)c1ccccc1 (configuration not stated)	–	–	–	–	–	·	·	·	·	·
C[C@@H]1Cn2cnc(C(=O)N[C@@H](C)c3ccccc3)c2C(=O)N1	·	–	·	–	·	·	·	·	·	·
O=C(CCn1c(=O)oc2ccccc21)NCCN1CCc2ccccc2C1	15.8µM	–	–	–	–	–[10.4 µM]	–	–	–	–
O=C(O)C(CCc1ccccc1)N1CCOCC1 (configuration not stated)	·	–	·	–	·	·	·	·	·	·
Nc1nc2c(s1)CCc1c-2cnn1-c1ccccc1	0.397µM	·	2.82µM	?	14.1µM	?	?	12.6µM	14.1µM	12.6µM
O=C1CCC(=O)N1c1ccccc1-c1ccccc1	–	–	–	–	–	·	·	·	·	·
O=C(CCN1CCCCC1)Nn1c(=S)[nH]c2ccccc2c1=O	22.3µM	–	–	–	–	?	–	–	–	–
O=C(c1ccc(CS(=O)(=O)c2ccc(Br)cc2)o1)N1CCCC1	–	–	–	–	–	·	·	·	·	·
CC(=O)Nc1n[nH]c(=S)s1	·	–	·	?	·	·	·	·	·	·
CCN(CC)Cc1cc(C(=O)O)c(-c2ccccc2)o1	–	–	–	–	–	·	·	·	·	·
CN(C(=O)c1ccccc1C(=O)OCC(=O)c1ccc(F)cc1)c1ccccc1	·	–	–	–	·	·	·	·	·	·
CC(=O)N(C1CC(C)C(C#N)(C#N)C1(C#N)C#N)N(C)C (configuration not stated)	–	–	·	–	–	·	·	·	·	·
COc1cccc(C(O)c2nc(-c3cc(F)cc(F)c3)cs2)c1 (configuration not stated)	·	–	·	–	·	·	·	·	·	·
Cc1ccc(S(=O)(=O)N(C)CC(=O)NCCCn2nc(C)cc2C)cc1	·	–	·	–	·	·	·	·	·	·
CCOc1ccc(/C=N/Nc2nc(=O)[nH]nc2C)cc1OC	19.9µM	–	–	–	–	?	–	–	–	–
O=C(O)CNC(=O)CC1S/C(=N/N=C2/NC(=O)CS2)NC1=O (configuration not stated)	18µM	–	–	–	–	?	–	–	–	–
COc1ccc(CN2CCN(Cc3ccccc3F)CC2)cc1OC	15.8µM	–	–	–	–	–	–	–	–	–
O=C(O)c1ccc(Cl)c(S(=O)(=O)Nc2ccc3[nH]c(=O)[nH]c3c2)c1	?	–	–	–	–	–	–	18.3µM	?	16.3µM
Cc1cc(NC(=O)CSc2nnc(C3COc4ccccc4O3)n2N)no1 (configuration not stated)	20µM	–	–	–	–	–	–	–	–	–
CCc1nnc(NC(=O)CN2CCN(Cc3cccc(OC)c3)CC2)s1	3.16µM	–	–	–	–	?	–	–	–	–
Cc1cc(C)nc(-n2nc(C)c3c(C(=O)O)cc(-c4cccc(Br)c4)nc32)n1	?	–	–	–	–	·	·	·	·	·
CCOC(=O)C1CCCN(C/C=C/c2ccccc2)C1 (configuration not stated)	15.8µM	–	–	–	–	–	–	–	–	–
CCN1CCN(CC(=O)N/N=C/c2cc(Br)cs2)CC1	18µM	–	–	–	–	–	–	–	–	–
SMILES	Giardia FBPA inh-1	RE007 growth inh	Sm TGR inh	Tb PYK inh	LmPK inh	Giardia growth	Mammal cell tox	Giardia FBPA inh-2	Rabbit aldolase	GAPDH coupling
COc1ccc(Cn2c(SCc3ccc(C(=O)NCc4ccccc4F)cc3)nc3cccnc32)cc1	·	·	–	–	·	·	·	·	·	·
CO/N=C(/C(=O)N[C@@H]1C(=O)N2C(C(=O)O)=CCS[C@H]12)c1cnc(N)s1	15.8µM	·	–	·	–	–	–	–	–	–
N#Cc1ccccc1NC(=S)NC(=O)c1cccs1	10µM	–	3.55µM	–	–	?	–	?	?	?
CC(C)C1(c2ccsc2)NC(=O)NC1=O (configuration not stated)	·	–	·	–	·	·	·	·	·	·
CC1CC(C)CN(C(=O)C(C)N(C)CC(=O)Nc2ccc(Cl)cc2)C1 (configuration not stated)	19.9µM	–	–	–	–	–	–	–	–	–
CCC(C(=O)OCC(=O)Nc1cccc(C(C)=O)c1)c1ccccc1 (configuration not stated)	–	–	–	–	–	·	·	·	·	·
COc1cccc(OCC(O)CN2CCN(C(c3ccccc3)c3ccccc3)CC2)c1 (configuration not stated)	·	–	·	–	·	·	·	·	·	·
O=C(CSc1n[nH]c(-c2ccccc2)n1)c1ccc(O)c(O)c1	8.9µM	–	–	–	–	–[10.4 µM]	–	–	–	–
Cc1cc(C(=O)NP(=O)(N2CCOCC2)N2CCOCC2)c(C)n1-c1ccc(N(C)C)cc1	–	–	–	–	–	·	·	·	·	·
O=[N+]([O-])c1ccc([As](=O)(O)O)cc1	·	·	·	–	·	·	·	·	·	·
Cc1ccc(Nc2c(-c3cccnc3)nc3ccc(Br)cn23)cc1	–	–	–	–	–	·	·	·	·	·
Oc1[nH]c2ccccc2c1N=NC(=S)N1CCOCC1	17.7µM	–	–	?	22.4µM	–[10.4 µM]	39.8µM	–	–	–
COc1ccc(-c2cc3ncc(C(=O)c4cc([N+](=O)[O-])ccc4O)cn3n2)cc1	·	·	–	–	·	·	·	·	·	·
O=C(CNc1ccccc1)c1ccc([N+](=O)[O-])cc1	–	–	?	–	–	·	·	·	·	·
C=CCNCCCOc1ccc(Cl)cc1C(C)(C)C	17.7µM	–	·	–	–	–	–	–	–	–
CNC(=O)/C(=C\c1cccc(Oc2ccccc2)c1)NC(=O)c1ccccc1	–	–	–	–	–	·	·	·	·	·
Cn1c(SCC(=O)c2ccccc2)nnc1-c1cnccn1	20µM	–	–	?	–	–	–	–	–	–
Cc1cccc(NC(=O)CSc2nnc(-c3cnccn3)n2Cc2ccco2)c1	–	–	?	–	–	·	·	·	·	·
